Assay [1] in a line: compounds binding Alexa647 anti-His antibody – biochemical, small-molecule microarray, 635 nm fluorescence, artefact control for SMM control protein annotation, primary screen (AID 1128).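 Also: score merges feature fluorescence with signal-to-noise for each printed compound spot.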 Conditions: higher = more signal.
Assay [2] relates to Human papillomavirus type 1a E7 protein (residues 1-88). The assay can be described thus: HPV1a E7 small-molecule binders, primary screen, biochemical, small-molecule microarray, residues 1-88, 635 nm (AID 1129). Conditions: small-molecule microarray binding, fluorescence 635 nm; higher = more signal.
The target of assay [3] is Focal adhesion kinase 1 (Homo sapiens) (UniProt Q05397). The assay can be described thus: PTK2 protein binding on printed compound slides – biochemical, small-molecule microarray, 635/667 nm fluorescence, BSA, DTT, primary screen (AID 1130).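 Also: composite of spot emission at 667 nm and signal to noise over triplicate slides.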 Conditions: 635 nm fluorescence, higher = more signal.
Assay [4] relates to Fibrinogen (Alexa647-labelled). In words: Alexa647-fibrinogen binding to printed small molecules – biochemical, small-molecule microarray, 635/667 nm fluorescence, artefact control for SMM control-protein annotation, profiling panel (AID 1131).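 Also: z-score merges 667 nm fluorescence with per-spot signal-to-noise over triplicate slides.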 Conditions: fibrinogen-A647 binding fluorescence, higher = more signal.
Assay [5] concerns the target Follistatin (Homo sapiens) (UniProt P19883). The assay can be described thus: FST protein binding to printed compounds – biochemical, small-molecule microarray, 635/667 nm fluorescence, primary screen (AID 1132). Conditions: 635 nm fluorescence, higher = more signal.
The target in assay [6] is Fibroblast growth factor 2 (Homo sapiens) (UniProt P09038). In words: basic fibroblast growth factor binding to printed compounds – biochemical, small-molecule microarray, 635/667 nm fluorescence, primary screen (AID 1133). Conditions: FGF2, fluorescence 635/667, higher = more signal.
A short description of assay [7]: JC-1 mitochondrial potential readout, lung cancer cells – cell-based, A549, JC-1 fluorescence, basal, 24 h, 100 nL, profiling panel (AID 1138).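 Also: A549 lung adenocarcinoma cells under basal conditions with no added stimulus; test concentration not given here.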 Conditions: higher = more signal.
For another assay, the system named is Lefty1. In words: Lefty1 protein binding to printed compounds – biochemical, small-molecule microarray, 635/667 nm fluorescence, primary screen (AID 1139). Conditions: fluorescence 635/667, higher = more signal.
Assay [8] relates to wheat germ agglutinin (Triticum aestivum), Alexa647-labelled. The assay can be described thus: Alexa647-WGA lectin binding to printed small molecules – biochemical, small-molecule microarray, 635/667 nm fluorescence, artefact control for SMM control-protein annotation, profiling panel (AID 1140).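 Also: score merges 667 nm feature emission with signal to noise over triplicate slides.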 Conditions: WGA-A647 binding, 635 nm fluorescence, higher = more signal.
Assay [9] addresses Luciferin 4-monooxygenase (Photinus pyralis) (UniProt P08659). The assay can be described thus: inhibition of purified Photinus pyralis luciferase – biochemical, luminescence, purified enzyme, 2006 set, primary screen (AID 1141).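 Also: cell-free assay with purified firefly luciferase at 100 ng per well in PBS; test concentration not given here.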 Conditions: purified firefly luciferase, SteadyGlo luminescence, 30 min; higher = more signal, called active from +8 up or from −8 down.
The subject of assay [10] is Wnt5a (protein binding on small-molecule microarray). The assay can be described thus: small molecules binding Wnt5a protein – biophysical, small-molecule microarray, 635/667 nm fluorescence, primary screen (AID 1142).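 Also: fluorescence read at 667 nm with signal to noise per printed feature.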 Conditions: 635 nm fluorescence, higher = more signal.
Assay [11] can be described thus: ATP-based viability of Huh7 replicon cells – cell-based, CellTiter-Glo luminescence, basal, 48 h, cytotoxicity control for HCV replication inhibitor project, primary screen (AID 1143).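 Also: Huh7 hepatoma cells carrying a hepatitis C replication reporter with no stimulus; test concentration not given here.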 Conditions: higher = more signal, called active from +8 up or from −8 down. In general terms: A replicon is a self-replicating genome or part of one, used to study replication in cells.

A short description of assay [12]: Pseudomonas biofilm growth suppression – PAO1 strain, BacTiter-Glo luminescence, LB-PBS, primary screen (AID 1144). Conditions: P. aeruginosa PAO1 biofilm, 12 h, higher = more signal.
Assay [13] is described as follows: basal CRE-LacZ reporter activity in PC12 – cell-based, unstimulated, primary screen (AID 1145). Conditions: no forskolin, luminescence, 4.5 h, higher = more signal, called active from +8 up or from −8 down.
The nature of assay [14]: forskolin-driven CRE-LacZ activity in PC12 – cell-based, CRE-LacZ reporter, forskolin-stimulated, primary screen (AID 1146).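 Also: PC12 cells with 6xCRE LacZ reporter stimulated by forskolin 10 µM; beta-galactosidase reporter signal reflecting CREB driven transcription.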 Conditions: luminescence, 4.5 h, higher = more signal, called active from +8 up or from −8 down.
In assay [15] the target is Streptavidin (Streptomyces avidinii) (UniProt P22629). In words: compounds binding control protein streptavidin – biophysical, small-molecule microarray, 635/667 nm fluorescence, artefact control for SMM compound annotation, primary screen (AID 1147).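 Also: signal reflects streptavidin binding to arrayed compounds as a control protein.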 Conditions: higher = more signal.
Assay [16] is described as follows: probe aInhba binding on compound microarray – biochemical, small-molecule microarray, 635/667 nm fluorescence, primary screen (AID 1148).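 Also: score merges 667nm spot fluorescence with signal-to-noise for antibody binding to printed compounds.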 Conditions: higher = more signal.
Assay [17] concerns the target Torsin-1A (Homo sapiens) (UniProt O14656). In words: TOR1A wild-type binding on microarray – cell lysate, small-molecule microarray, lysate, 635/667 nm, primary screen (AID 1149). Conditions: COS7 hTOR1A-WT lysate, 635 nm fluorescence, higher = more signal.
The target is the same in assay [18]. In words: torsin A mutant lysate binding on microarrays – cell lysate, small-molecule microarray, COS7 lysate, 635/667 nm fluorescence, primary screen (AID 1150).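 Also: score pools 667 nm emission and signal to noise measuring lysate protein binding.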 Conditions: COS7 hTOR1A mutant lysate, 635 nm fluorescence, higher = more signal.
For assay [19], the system named is Sonic hedgehog protein (Shh). In words: Sonic hedgehog microarray binding compounds – biochemical, small-molecule microarray, 635/667 nm fluorescence, primary screen (AID 1151).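 Also: Shh protein binding to compounds spotted on small-molecule microarray slides; score combines spot fluorescence intensity with signal-to-noise across triplicate slides.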 Conditions: 635 nm fluorescence, higher = more signal.

SMILES strings stand for the structures. The source made the active and inactive calls. Unless noted, no rule for the calls is given here.

Sequence of Luciferin 4-monooxygenase (Photinus pyralis) (P08659 whole entry, looked up): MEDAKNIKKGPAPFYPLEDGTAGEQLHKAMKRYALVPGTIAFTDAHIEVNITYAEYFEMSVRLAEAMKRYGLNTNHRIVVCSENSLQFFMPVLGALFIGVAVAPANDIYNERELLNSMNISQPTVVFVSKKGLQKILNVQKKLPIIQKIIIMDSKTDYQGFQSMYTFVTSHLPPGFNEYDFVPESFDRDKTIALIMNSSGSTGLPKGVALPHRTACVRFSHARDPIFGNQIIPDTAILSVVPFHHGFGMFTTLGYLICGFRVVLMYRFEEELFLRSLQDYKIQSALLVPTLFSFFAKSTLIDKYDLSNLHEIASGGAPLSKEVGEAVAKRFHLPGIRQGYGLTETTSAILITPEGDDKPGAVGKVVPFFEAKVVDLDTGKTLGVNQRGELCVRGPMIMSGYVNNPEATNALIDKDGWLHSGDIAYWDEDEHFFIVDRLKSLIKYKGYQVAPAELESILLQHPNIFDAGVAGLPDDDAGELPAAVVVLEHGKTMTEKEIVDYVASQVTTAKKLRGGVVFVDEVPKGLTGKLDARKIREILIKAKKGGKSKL
Sequence of Focal adhesion kinase 1 (Homo sapiens) (Q05397 whole entry, looked up): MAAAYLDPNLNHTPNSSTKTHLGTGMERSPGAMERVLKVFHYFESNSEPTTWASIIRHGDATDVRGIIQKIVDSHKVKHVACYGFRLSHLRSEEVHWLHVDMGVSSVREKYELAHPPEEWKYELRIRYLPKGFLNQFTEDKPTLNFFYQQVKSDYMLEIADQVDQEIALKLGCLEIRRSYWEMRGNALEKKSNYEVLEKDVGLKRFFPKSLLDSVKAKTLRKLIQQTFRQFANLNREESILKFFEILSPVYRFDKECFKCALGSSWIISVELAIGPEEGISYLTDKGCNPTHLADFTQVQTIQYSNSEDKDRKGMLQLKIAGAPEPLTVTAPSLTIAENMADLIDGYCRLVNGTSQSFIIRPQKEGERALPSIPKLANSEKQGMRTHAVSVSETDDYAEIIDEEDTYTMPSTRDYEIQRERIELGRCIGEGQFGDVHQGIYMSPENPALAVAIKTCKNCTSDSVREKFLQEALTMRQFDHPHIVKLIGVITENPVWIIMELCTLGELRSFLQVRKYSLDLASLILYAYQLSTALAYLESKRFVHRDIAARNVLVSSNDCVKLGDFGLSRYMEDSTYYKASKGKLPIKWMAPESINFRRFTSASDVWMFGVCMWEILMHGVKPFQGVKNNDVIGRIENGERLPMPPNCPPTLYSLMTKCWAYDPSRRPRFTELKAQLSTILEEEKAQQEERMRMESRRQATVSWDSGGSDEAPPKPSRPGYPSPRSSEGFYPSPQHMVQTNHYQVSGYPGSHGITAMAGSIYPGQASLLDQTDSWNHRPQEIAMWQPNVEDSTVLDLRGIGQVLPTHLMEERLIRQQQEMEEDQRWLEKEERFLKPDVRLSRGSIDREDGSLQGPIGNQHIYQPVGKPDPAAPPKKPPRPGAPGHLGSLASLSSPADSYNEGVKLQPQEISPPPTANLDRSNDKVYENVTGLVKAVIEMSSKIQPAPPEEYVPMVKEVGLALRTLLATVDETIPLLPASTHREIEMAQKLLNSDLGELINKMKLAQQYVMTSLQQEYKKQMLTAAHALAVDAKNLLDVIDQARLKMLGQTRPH
Sequence of Torsin-1A (Homo sapiens) (O14656 whole entry, looked up): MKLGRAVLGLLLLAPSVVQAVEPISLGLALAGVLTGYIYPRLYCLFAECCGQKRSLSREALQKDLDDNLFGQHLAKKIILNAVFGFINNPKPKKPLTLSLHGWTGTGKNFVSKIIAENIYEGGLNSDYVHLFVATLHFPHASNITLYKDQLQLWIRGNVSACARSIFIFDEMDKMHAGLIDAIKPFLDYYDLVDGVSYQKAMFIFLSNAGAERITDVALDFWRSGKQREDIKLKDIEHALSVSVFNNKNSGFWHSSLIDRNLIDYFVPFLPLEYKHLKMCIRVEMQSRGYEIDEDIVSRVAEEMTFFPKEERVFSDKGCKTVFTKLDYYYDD
Sequence of Streptavidin (Streptomyces avidinii) (P22629 whole entry, looked up): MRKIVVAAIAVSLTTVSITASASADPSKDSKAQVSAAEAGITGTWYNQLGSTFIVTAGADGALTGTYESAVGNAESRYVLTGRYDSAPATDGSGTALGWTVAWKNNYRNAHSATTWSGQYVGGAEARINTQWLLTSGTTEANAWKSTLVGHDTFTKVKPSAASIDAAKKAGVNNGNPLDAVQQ
Sequence of Follistatin (Homo sapiens) (P19883 whole entry, looked up): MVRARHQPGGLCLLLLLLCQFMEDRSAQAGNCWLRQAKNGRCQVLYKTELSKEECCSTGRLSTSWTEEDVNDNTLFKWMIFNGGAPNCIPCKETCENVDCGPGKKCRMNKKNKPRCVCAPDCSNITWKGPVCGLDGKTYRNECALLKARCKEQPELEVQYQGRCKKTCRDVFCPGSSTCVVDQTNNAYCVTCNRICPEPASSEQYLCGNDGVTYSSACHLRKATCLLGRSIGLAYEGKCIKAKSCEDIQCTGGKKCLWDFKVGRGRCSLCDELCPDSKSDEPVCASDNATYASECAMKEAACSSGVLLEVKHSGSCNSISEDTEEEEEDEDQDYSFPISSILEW
Sequence of Fibroblast growth factor 2 (Homo sapiens) (P09038 whole entry, looked up): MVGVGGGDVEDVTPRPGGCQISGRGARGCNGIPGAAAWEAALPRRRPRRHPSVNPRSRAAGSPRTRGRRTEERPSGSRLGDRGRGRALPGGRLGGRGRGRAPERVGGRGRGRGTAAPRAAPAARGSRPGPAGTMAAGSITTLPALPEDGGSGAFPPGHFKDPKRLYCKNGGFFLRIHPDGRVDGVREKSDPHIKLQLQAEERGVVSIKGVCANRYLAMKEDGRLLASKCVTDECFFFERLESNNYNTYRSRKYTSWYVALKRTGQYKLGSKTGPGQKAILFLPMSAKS

For the compound `CCCCCN1CC=CC23O[C@@H]4C=CCOC(=O)[C@@H]4[C@H]2C(=O)N(CCCCCCO)[C@@H]3C1=O` (stereo not given in full), the composite z-score in assay [1] is 0.309; in assay [2] it was -0.381; in assay [3], -0.236; in [4], -1.04; in assay [5], -2.23; in assay [6] it was -1.49. Also, the composite z-score with Lefty1 was -1.05; in assay [8], -0.416; in assay [10], -0.485; in assay [15], -0.976; in [16], -0.15; with Torsin-1A (Homo sapiens) [17], -1.78. Besides, the figures for the composite z-score (in the assay with Torsin-1A (Homo sapiens) [18]; in [19]) were -0.966 and -0.837, respectively. The z-score is 0.421 in assay [7]; 0.294 (inactive) in assay [9]; 0.0442 (inactive) in assay [11]; 0.851 (inactive) in assay [12]; -0.342 (inactive) in assay [13]; 0.124 (inactive) in assay [14].
Take `CCCCCN1CC=CC23O[C@@H]4C=CCOC(=O)[C@@H]4[C@H]2C(=O)N(C(CO)C(C)C)[C@@H]3C1=O` (stereo not given in full): the composite z-score is 0.373 in [1]; -1.02 in assay [2]; -0.565 in assay [3]; -0.217 in [4]; 0.142 in assay [5]; -0.533 in [6]. Moreover, the composite z-score is 0.0028 with Lefty1; -0.521 in [8]; -0.389 in [10]; -0.263 in assay [15]; 0.0013 in assay [16]; -1.34 with Torsin-1A (Homo sapiens) [17]. Moreover, the composite z-score in the assay with Torsin-1A (Homo sapiens) [18] is -1.38; in assay [19], 0.298. The z-score in assay [7] was -0.348; in assay [9] it was 0.281 (inactive); in assay [11] it was -0.524 (inactive); in assay [12], 0.921 (inactive); in assay [13], -0.757 (inactive); in assay [14], 0.371 (inactive).
For `CC(C)C[C@@H]1NC(=O)[C@H]2C[C@@H](C(=O)O)[C@@H](c3ccc(O)cc3)N2C1=O`, the composite z-score in [1] is 3.44; in assay [2] it was -0.526; in [3] it was -0.199; in assay [4], -0.0448; in [5], 1.34; in assay [6], 0.85. Besides, the composite z-score is 0.874 in the assay with Lefty1; 0.242 in assay [8]; 0.0112 in [10]; 0.0925 in assay [15]; -0.0521 in assay [16]; 0.884 with Torsin-1A (Homo sapiens) [17]. For the same compound, the composite z-score is 0.285 in the assay with Torsin-1A (Homo sapiens) [18] and 1.67 in assay [19]. Further, the z-score was -0.986 in [7]; -1.2 (inactive) in [9]; -0.354 (inactive) in assay [11]; -0.1 (inactive) in [12]; 0.281 (inactive) in assay [13]; -0.627 (inactive) in assay [14].
For the compound `C[C@@H]1CC[C@H]2C(=O)O[C@H](COc3ccc(C(C)(C)C)cc3)CN2[C@H]1c1ccc(Br)cc1`, the composite z-score is 2.99 in assay [1]; -0.701 in assay [2]; -0.0482 in [3]; 0.54 in assay [4]; -0.123 in assay [5]; 0.0203 in assay [6]. Moreover, the composite z-score in the assay with Lefty1 was 0.0924; in assay [8], 0.148; in assay [10] it was -0.131; in assay [15], 0.102; in assay [16] it was -0.17; with Torsin-1A (Homo sapiens) [17] it was -0.175. Also, the composite z-score was -0.142 with Torsin-1A (Homo sapiens) [18] and 0.348 in assay [19]. The z-score in [7] is 1.87; in [9], -1.36 (inactive); in assay [11] it was -0.443 (inactive); in assay [12] it was -0.301 (inactive); in assay [13], 0.262 (inactive); in assay [14] it was 0.203 (inactive).
Consider `COc1ccccc1CN1C(=O)c2ccccc2[C@@]2(Cc3ccccc3N(C(C)C)C2=O)[C@@H]1c1ccc(CO)cc1`, for which the composite z-score in [1] was -0.166; in assay [2] it was -0.263; in [3] it was -0.0604; in [4], -0.586; in assay [5], -0.13; in [6], -0.609. Moreover, the composite z-score in the assay on Lefty1 was -0.404; in assay [8], 0.57; in assay [10], -0.458; in assay [15] it was -0.213; in assay [16], -0.0695; in the assay with Torsin-1A (Homo sapiens) [17], -1.25. In addition, the composite z-score with Torsin-1A (Homo sapiens) [18] is 0.373; in assay [19], -0.147. In addition, the z-score in assay [7] was 0.427; in assay [9], -1.08 (inactive); in [11], -1.84 (inactive); in assay [12] it was -0.205 (inactive); in [13], -0.179 (inactive); in [14], -0.335 (inactive).
